In ChEMBL document CHEMBL3433997, “St. Jude Leishmania screening dataset” (2016):

These molecules were tested against Hexose transporter 1 (Plasmodium falciparum) (UniProt O97467) (assay: ST_JUDE_LEISH: Cytotoxicity at 2uM final concentration against transgenic Leishmania Mexicana promastigotes LmPfHT that are glucose transport deficient and complemented with the Plasmodium falciparum hexose transporter. Activity is measured by DNA content using SYBR green in vitro).
Format: functional
For `COc1ccc(Br)cc1/C=C/C(=O)Nc1cccc(C2CCCN(C)C2)c1` (stereo not given), the inhibition was 5.55%.
`O=C(Nc1ccc2c(c1)CCC2)c1cccc(CN2CCCN(Cc3cccc(O)c3)CC2)c1` was tested, and the inhibition was -2.6%.
Work on `N#Cc1cccc(-c2cccc(C(=O)NC3CCC(CCN4CCc5ccc(C#N)cc5CC4)CC3)c2)c1` (stereo not given) yielded an inhibition of 8.62%.
In the case of `COc1ccc(CCCON2C(=N)N=C(N)NC2(C)C)cc1`, the inhibition is reported as 23%.
In the case of `Cc1cccc2nc(-c3ccc(-c4ccc(NC(=O)Nc5ccc(Cl)c(Cl)c5)cc4)cc3)[nH]c12`, the inhibition is reported as 1.99%.
`CN1CCC(N2CCN(C(=O)c3cccc(-c4cccc(-c5nc6ccccc6[nH]5)c4)c3)CC2)CC1` showed an inhibition of 2.54%.
With `O=C(Nc1cccc(CN2CCCN(Cc3ccccc3)CC2)c1)c1ccc(Cl)c(Cl)c1` the inhibition was 3.88%.
For `O=C(Nc1ccccc1)N(Cc1cccc(-c2ccc(CNCc3ccc4c(c3)OCO4)cc2)c1)C1CCN(Cc2ccccc2)CC1`, the inhibition was 4.07%.
`CCc1c[nH]c2c(N3CCCC3=O)cc(C(=O)N[C@@H](Cc3ccccc3)[C@H](O)CNC(C)(C)CCCC(C)C)cc12` gave an inhibition of 9.72%.
`Cc1cc(NC(=O)c2cccs2)ccc1OC1CCN(Cc2ccc(F)cc2)CC1` gave an inhibition of 2.76%.
`Cc1nc2nc(N)nc(N)c2c(C)c1Cc1cccc(F)c1` showed an inhibition of 1.14%.
Work on `COCC(C)n1c(SCC(=O)Nc2cc(C(F)(F)F)ccc2Cl)nc2ccccc2c1=O` (stereo not given) yielded an inhibition of 4.88%.
In the case of `Cc1cccc(C(=O)NCCCN2CCC(NC(=O)/C=C/c3ccc(Cl)c(Cl)c3)CC2)c1`, the inhibition is reported as 0.15%.
Work on `COc1ccc(-c2cccc(NC(=O)c3cccc(C#N)c3)c2)cc1CN1CCCC1` yielded an inhibition of 15.9%.
Work on `c1ccc(CN2CCC(Nc3ccc(-c4c[nH]nc4-c4ccccn4)nc3)CC2)cc1` yielded an inhibition of 4.84%.
In the case of `COc1ccc(Nc2ncc3c(-c4cccc(NC(=O)Cc5cccc(O)c5)c4)c[nH]c3n2)cc1OC`, the inhibition is reported as 1.51%.
With `O=C1CCCN1CCCNCc1cccc(-c2ccc(-c3nc4cc(C(F)(F)F)ccc4[nH]3)cc2)c1` the inhibition was 13%.
Work on `O=C(Nc1cccc(-c2ccc(NCCCN3CCCC3)nc2)c1)c1ccccc1` yielded an inhibition of 6.59%.
`O=c1ccc(CNc2nc(NCCc3ccccc3)nc3ccc(Cl)cc23)c[nH]1` showed an inhibition of 3.7%.
Work on `N=C(N)Nc1nc(-c2ccc(NCc3ccc(CNc4cccc(-c5csc(NC(=N)N)n5)c4)cc3)cc2)cs1` yielded an inhibition of 1.69%.
In the case of `Cn1cc(CN2CCCC(COC(c3ccccc3)c3ccccc3)C2)cn1` (stereo not given), the inhibition is reported as 2.93%.
Molecule `c1ccc(-c2cc(NCCNc3cc(-c4ccccc4)nc4ccccc34)c3ccccc3n2)cc1` has an inhibition of 6.2%.
`O=C(Nc1cccc(F)c1)c1ccc(C(=O)NC2CCN(CC3CCCCC3)CC2)cc1` gave an inhibition of 5.33%.
For `O=[N+]([O-])c1ccc(-c2nc3cc(C4=NC5CCCCC5N4)ccc3[nH]2)cc1` (stereo not given), the inhibition was -0.65%.
Molecule `COc1ccc(C(=O)COc2cccc(/C=C/C(=O)O)c2)cc1OC` has an inhibition of 0.15%.
`Cc1cccc2nc(-c3ccc(-c4ccc(NC(=O)Nc5ccc(Cl)cc5)cc4)cc3)[nH]c12` showed an inhibition of 1.17%.
With `COc1ccccc1C1CCN(C2CCC(NC(=O)/C=C/c3cc(C(F)(F)F)cc(C(F)(F)F)c3)CC2)CC1` (stereo not given) the inhibition was -0.91%.
`CCCCCN1CCCN(Cc2cccc(NC(=O)c3ccc(-c4ccccc4)cc3)c2)CC1` showed an inhibition of -0.99%.
For `COC(=O)Cn1c(C2CCN(CC3CCN(C(=O)/C=C/c4ccc(Cl)c(Cl)c4)CC3)CC2)nc2ccccc21`, the inhibition was 0.62%.
With `Cc1cc(C(F)(F)F)cc(-n2ncc(-c3ccc(C(=O)NCc4ccccc4N)cc3)c2N)n1` the inhibition was 98.5%.
Work on `CC1(C)C(N(O)C(=O)Nc2ccc(Cl)c(Cl)c2)N(c2ccc(Cl)c(Cl)c2)C(=O)N1CCc1ccccc1` (stereo not given) yielded an inhibition of 0.2%.
`Cc1cc(=NN=Cc2ccc(F)cc2)c2cc(C(F)(F)F)ccc2[nH]1` gave an inhibition of 2.57%.
With `CC(C)c1ncc(-c2ccncc2)c(C2CCC(CNC(=O)c3cccnc3)CC2)n1` (stereo not given) the inhibition was 1.25%.
`Cc1ccc(Nc2nc3cc(N(C)c4ccnc(Nc5cccc(CS(C)(=O)=O)c5)n4)ccc3o2)cc1` was tested, and the inhibition was 4.21%.
In the case of `O=C(NCCCNc1ccc2ccccc2n1)c1cc2c(Cl)cc(Cl)cc2[nH]1`, the inhibition is reported as -0.36%.
With `Cc1cnn(-c2cccc(C(=O)NC3CCC(CCN4CCc5ccc(C#N)cc5CC4)CC3)c2)c1` (stereo not given) the inhibition was 6.24%.
Work on `COc1cc(CN=C(S)NN=C(C)c2ccccn2)cc(OC)c1OC` yielded an inhibition of 1.2%.
Molecule `O=C(Nc1ccc(C(=O)N(Cc2ccc3c(c2)OCO3)C2CCCC2)cc1)c1cccs1` has an inhibition of 0.69%.
For `Cc1cc(=O)[nH]c2cc(Nc3ccnc(Nc4cccc(C(N)=O)c4)n3)ccc12`, the inhibition was 3.83%.
Molecule `Cc1cc(=NN=Cc2ccccc2)c2cc(F)ccc2[nH]1` has an inhibition of 0.79%.

The molecules below were run against Glucose transporter (Leishmania mexicana) (UniProt O61059) (assay: ST_JUDE_LEISH: Cytotoxicity at 2uM final concentration against transgenic Leishmania Mexicana promastigotes LmGT2 that are glucose transport deficient and complemented with the L. Mexicana glucose transporter 2. Activity is measured by DNA content using SYBR green in vitro).
Format: functional
`COc1ccc(Br)cc1/C=C/C(=O)Nc1cccc(C2CCCN(C)C2)c1` (stereo not given) was tested, and the inhibition was 7.45%.
`O=C(Nc1ccc2c(c1)CCC2)c1cccc(CN2CCCN(Cc3cccc(O)c3)CC2)c1` showed an inhibition of -0.46%.
For `N#Cc1cccc(-c2cccc(C(=O)NC3CCC(CCN4CCc5ccc(C#N)cc5CC4)CC3)c2)c1` (stereo not given), the inhibition was 11.2%.
With `COc1ccc(CCCON2C(=N)N=C(N)NC2(C)C)cc1` the inhibition was 18%.
`Cc1cccc2nc(-c3ccc(-c4ccc(NC(=O)Nc5ccc(Cl)c(Cl)c5)cc4)cc3)[nH]c12` was tested, and the inhibition was 1.71%.
Work on `CN1CCC(N2CCN(C(=O)c3cccc(-c4cccc(-c5nc6ccccc6[nH]5)c4)c3)CC2)CC1` yielded an inhibition of 2.11%.
`O=C(Nc1cccc(CN2CCCN(Cc3ccccc3)CC2)c1)c1ccc(Cl)c(Cl)c1` was tested, and the inhibition was -5.96%.
`O=C(Nc1ccccc1)N(Cc1cccc(-c2ccc(CNCc3ccc4c(c3)OCO4)cc2)c1)C1CCN(Cc2ccccc2)CC1` gave an inhibition of 2.52%.
`CCc1c[nH]c2c(N3CCCC3=O)cc(C(=O)N[C@@H](Cc3ccccc3)[C@H](O)CNC(C)(C)CCCC(C)C)cc12` showed an inhibition of 8.72%.
`Cc1cc(NC(=O)c2cccs2)ccc1OC1CCN(Cc2ccc(F)cc2)CC1` was tested, and the inhibition was 5.08%.
`Cc1nc2nc(N)nc(N)c2c(C)c1Cc1cccc(F)c1` showed an inhibition of 0.65%.
Molecule `COCC(C)n1c(SCC(=O)Nc2cc(C(F)(F)F)ccc2Cl)nc2ccccc2c1=O` (stereo not given) has an inhibition of 2.72%.
For `Cc1cccc(C(=O)NCCCN2CCC(NC(=O)/C=C/c3ccc(Cl)c(Cl)c3)CC2)c1`, the inhibition was 2.02%.
`COc1ccc(-c2cccc(NC(=O)c3cccc(C#N)c3)c2)cc1CN1CCCC1` gave an inhibition of 5.27%.
Molecule `c1ccc(CN2CCC(Nc3ccc(-c4c[nH]nc4-c4ccccn4)nc3)CC2)cc1` has an inhibition of 4.12%.
`COc1ccc(Nc2ncc3c(-c4cccc(NC(=O)Cc5cccc(O)c5)c4)c[nH]c3n2)cc1OC` gave an inhibition of 3.39%.
For `O=C1CCCN1CCCNCc1cccc(-c2ccc(-c3nc4cc(C(F)(F)F)ccc4[nH]3)cc2)c1`, the inhibition was 13%.
Molecule `O=C(Nc1cccc(-c2ccc(NCCCN3CCCC3)nc2)c1)c1ccccc1` has an inhibition of 0.77%.
Work on `O=c1ccc(CNc2nc(NCCc3ccccc3)nc3ccc(Cl)cc23)c[nH]1` yielded an inhibition of 0.86%.
Work on `N=C(N)Nc1nc(-c2ccc(NCc3ccc(CNc4cccc(-c5csc(NC(=N)N)n5)c4)cc3)cc2)cs1` yielded an inhibition of 1.12%.
Molecule `Cn1cc(CN2CCCC(COC(c3ccccc3)c3ccccc3)C2)cn1` (stereo not given) has an inhibition of 2.57%.
`c1ccc(-c2cc(NCCNc3cc(-c4ccccc4)nc4ccccc34)c3ccccc3n2)cc1` gave an inhibition of 15.2%.
For `O=C(Nc1cccc(F)c1)c1ccc(C(=O)NC2CCN(CC3CCCCC3)CC2)cc1`, the inhibition was 1.84%.
`O=[N+]([O-])c1ccc(-c2nc3cc(C4=NC5CCCCC5N4)ccc3[nH]2)cc1` (stereo not given) was tested, and the inhibition was -4.46%.
`COc1ccc(C(=O)COc2cccc(/C=C/C(=O)O)c2)cc1OC` showed an inhibition of -0.23%.
Work on `Cc1cccc2nc(-c3ccc(-c4ccc(NC(=O)Nc5ccc(Cl)cc5)cc4)cc3)[nH]c12` yielded an inhibition of -1.04%.
`COc1ccccc1C1CCN(C2CCC(NC(=O)/C=C/c3cc(C(F)(F)F)cc(C(F)(F)F)c3)CC2)CC1` (stereo not given) showed an inhibition of -2.77%.
With `CCCCCN1CCCN(Cc2cccc(NC(=O)c3ccc(-c4ccccc4)cc3)c2)CC1` the inhibition was 2.3%.
`COC(=O)Cn1c(C2CCN(CC3CCN(C(=O)/C=C/c4ccc(Cl)c(Cl)c4)CC3)CC2)nc2ccccc21` gave an inhibition of 2.04%.
With `Cc1cc(C(F)(F)F)cc(-n2ncc(-c3ccc(C(=O)NCc4ccccc4N)cc3)c2N)n1` the inhibition was 57.5%.
With `CC1(C)C(N(O)C(=O)Nc2ccc(Cl)c(Cl)c2)N(c2ccc(Cl)c(Cl)c2)C(=O)N1CCc1ccccc1` (stereo not given) the inhibition was 0%.
Work on `Cc1cc(=NN=Cc2ccc(F)cc2)c2cc(C(F)(F)F)ccc2[nH]1` yielded an inhibition of 0.92%.
Work on `CC(C)c1ncc(-c2ccncc2)c(C2CCC(CNC(=O)c3cccnc3)CC2)n1` (stereo not given) yielded an inhibition of 1.81%.
For `Cc1ccc(Nc2nc3cc(N(C)c4ccnc(Nc5cccc(CS(C)(=O)=O)c5)n4)ccc3o2)cc1`, the inhibition was 4.65%.
Work on `O=C(NCCCNc1ccc2ccccc2n1)c1cc2c(Cl)cc(Cl)cc2[nH]1` yielded an inhibition of 2.17%.
`Cc1cnn(-c2cccc(C(=O)NC3CCC(CCN4CCc5ccc(C#N)cc5CC4)CC3)c2)c1` (stereo not given) showed an inhibition of -0.22%.
`COc1cc(CN=C(S)NN=C(C)c2ccccn2)cc(OC)c1OC` showed an inhibition of 2.59%.
In the case of `O=C(Nc1ccc(C(=O)N(Cc2ccc3c(c2)OCO3)C2CCCC2)cc1)c1cccs1`, the inhibition is reported as -2.85%.
With `Cc1cc(=O)[nH]c2cc(Nc3ccnc(Nc4cccc(C(N)=O)c4)n3)ccc12` the inhibition was 3.24%.
`Cc1cc(=NN=Cc2ccccc2)c2cc(F)ccc2[nH]1` showed an inhibition of 6.79%.
